Molecules are shown by their SMILES. About 210 (0.35%) of roughly 60,000 compounds were called active. The list comes from a sample in which actives are over-represented; it also holds similar structures and randomly drawn compounds. A number with no mark means an inactive call.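 The calls were made as follows: active = inhibition above the screen-wide mean inhibition plus 3 SD (cut at about 18% in these data); inactive = the rest.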

The target in this assay is Rho-associated protein kinase 2 (Homo sapiens) (UniProt O75116). Nature of the assay: inhibitors of human ROCK2 kinase, primary screen, biochemical, high-throughput, luminescence (AID 604).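 Also: plate controls were DMSO wells for no effect and Y-27632 control wells after no-enzyme background subtraction for full effect.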 The settings on record: purified ROCK2, Kinase-Glo ATP depletion luminescence; at 6 µM; stronger effect = higher value. (In Kinase-Glo more light means more ATP remaining.)
Rho-associated protein kinase 2 (Homo sapiens), sequence (O75116 whole entry, looked up): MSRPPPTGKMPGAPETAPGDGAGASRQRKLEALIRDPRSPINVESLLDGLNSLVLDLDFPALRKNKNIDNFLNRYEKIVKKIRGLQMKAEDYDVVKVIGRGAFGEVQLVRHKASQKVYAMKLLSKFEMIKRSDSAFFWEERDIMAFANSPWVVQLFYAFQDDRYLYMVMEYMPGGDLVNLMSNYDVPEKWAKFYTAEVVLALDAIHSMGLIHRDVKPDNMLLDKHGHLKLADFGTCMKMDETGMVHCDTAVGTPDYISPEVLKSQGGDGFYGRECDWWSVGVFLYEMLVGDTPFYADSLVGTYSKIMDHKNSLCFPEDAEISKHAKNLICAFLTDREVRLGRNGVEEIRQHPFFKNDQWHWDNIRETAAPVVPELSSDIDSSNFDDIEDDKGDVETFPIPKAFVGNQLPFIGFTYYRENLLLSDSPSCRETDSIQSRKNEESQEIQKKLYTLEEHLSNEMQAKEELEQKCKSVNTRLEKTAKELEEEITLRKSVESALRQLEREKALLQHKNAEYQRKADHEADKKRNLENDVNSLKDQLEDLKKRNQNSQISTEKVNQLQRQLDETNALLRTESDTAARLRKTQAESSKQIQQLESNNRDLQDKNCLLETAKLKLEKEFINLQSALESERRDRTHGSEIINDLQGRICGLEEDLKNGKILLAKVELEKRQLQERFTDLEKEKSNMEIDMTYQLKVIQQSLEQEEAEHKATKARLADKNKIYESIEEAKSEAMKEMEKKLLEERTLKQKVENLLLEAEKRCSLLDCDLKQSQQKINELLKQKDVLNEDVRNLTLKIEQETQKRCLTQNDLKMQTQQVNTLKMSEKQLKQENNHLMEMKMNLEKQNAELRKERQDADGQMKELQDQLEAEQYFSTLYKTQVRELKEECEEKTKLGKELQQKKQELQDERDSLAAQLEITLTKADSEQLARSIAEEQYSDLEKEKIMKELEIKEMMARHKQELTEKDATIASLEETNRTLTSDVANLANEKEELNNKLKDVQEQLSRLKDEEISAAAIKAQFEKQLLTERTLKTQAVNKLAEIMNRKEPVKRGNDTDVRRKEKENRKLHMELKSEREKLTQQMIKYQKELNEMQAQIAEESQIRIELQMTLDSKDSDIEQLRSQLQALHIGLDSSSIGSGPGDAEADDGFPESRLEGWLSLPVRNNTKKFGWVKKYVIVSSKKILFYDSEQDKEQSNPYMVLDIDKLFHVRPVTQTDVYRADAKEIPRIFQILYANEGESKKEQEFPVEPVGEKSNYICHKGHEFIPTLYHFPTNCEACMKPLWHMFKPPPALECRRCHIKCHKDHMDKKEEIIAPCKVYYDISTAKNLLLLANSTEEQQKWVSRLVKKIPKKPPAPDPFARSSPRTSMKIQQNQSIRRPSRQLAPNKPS
On to `CSc1ccc(NC(=O)N2CC(C)OC(C)C2)cc1` (stereo unspecified), for which the inhibition was 6.5%.
On to `O=C(NCc1ccco1)c1cnn2c(C(F)(F)F)cc(-c3ccco3)nc12`, for which the inhibition is 12.9%.
For `CSc1ccc(S(=O)(=O)NCc2ccc(Cl)cc2)cc1`, the inhibition is 5.4%.
In the case of `COc1cccc(N2CCN(C(=O)C3CCCN(S(=O)(=O)c4cnc[nH]4)C3)CC2)c1` (stereo unspecified), the inhibition is 3.3%.
Take `CCSc1ncnc2c(C#N)c3n(c12)CCCCC3`: the inhibition is 3%.
In the case of `CC1(C)C2CCC1(C)C(OC(=O)CCn1ccnc1)C2` (stereo unspecified), the inhibition was 6.6%.
`COc1cccc(N(CC(=O)Nc2cccc(F)c2)S(C)(=O)=O)c1`: the inhibition was -1.3%.
To `COc1cc(NS(=O)(=O)c2ccccc2)ccc1-n1nc(C)cc1C` belongs 10.8%; to `COc1cc(=O)[nH]c(=O)n1C(=O)Cc1ccccc1`, -0.6%; to `Cc1nn(-c2ccccc2)c2[nH]c(C(F)(F)F)cc(=O)c12`, -0.3%.
To `O=c1c(F)cn(C2CCCO2)c(=O)n1Cc1ccccc1Cl` (stereo unspecified) belongs -7.2%; to `Fc1cnc(N2CCOCC2)nc1NCc1ccccc1`, -0.4%; to `CN1C(=O)CC(N2CCN(c3ccccn3)CC2)C1=O` (stereo unspecified), 0.7%.
To `Cc1ccc2[nH]c(=O)c(COC(=O)c3ccccn3)cc2c1` belongs 6.5%; to `O=C(NCc1cccnc1)c1ccc(CS(=O)(=O)c2ccc(Br)cc2)o1`, 1.6%; to `Cc1nc(-c2ccc(NC(=O)c3cccs3)cc2)cs1`, -25%.
With `O=C(c1ccco1)N1CCN(C(=O)C2CC(c3ccc(F)cc3)=NO2)CC1` (stereo unspecified), the inhibition is 1.1%.
With `Cc1ccc(C(=O)NCC2CCCO2)o1` (stereo unspecified), the inhibition was 4.3%.
To `COc1ccc(-n2c(SCC(=O)Nc3ccc4c(c3)OCO4)nnc2C(C)N2CCCCC2)cc1` (stereo unspecified) belongs 1%; to `CC(C)n1c(NCc2c[nH]c3ccccc23)nc2ccccc21`, 2.4%.
Regarding `CC(=C1C(=O)c2ccccc2C1=O)N1CCN(c2ccccn2)CC1`, the inhibition was 7.8%.
Consider `Cc1cccc2cc(CN(Cc3nnnn3Cc3ccccc3)C3CCCC3)c(=O)[nH]c12`, for which the inhibition was -0.6%.
To `O=C(NCc1ccco1)C1CCCN(S(=O)(=O)c2cnc[nH]2)C1` (stereo unspecified) belongs 3.2%; to `COc1ccccc1N(CC(=O)N1CCCCC1)S(=O)(=O)c1ccccc1`, 5.5%; to `CCCCC(=O)Nc1ccc2c(c1)C(=O)NC2=O`, 23.1% (active).
`CN1CCN(CC(O)COCc2ccc3c(c2)OCO3)CC1` (stereo unspecified): the inhibition is 5.7%.

By inhibition is commonly meant the drop in the measured response relative to a control, in per cent.

These data come from PubChem BioAssay AID604 (The Scripps Research Institute Molecular Screening Center, 2007).
